# Screening results as filed in PubChem.
# Hits are enriched below; roughly 7.5% of the tested compounds scored in any of these assays.
# FLuc counter: firefly luciferase modulation, counter-screen for miR-21 project; P08659; purified FLuc, Km substrates, luminescence inhibition; Potency, µM (top dose mostly 57.5 µM), for the others: top-dose activity change, negative = inhibition, hits mostly inhibitors; 6.9% of 360,000 active;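 note: plate controls were vehicle for no effect and reference inhibitor for full effect; nearly all actives have a fitted effect of over 55% in size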
# Target sequence (P08659 whole entry, looked up): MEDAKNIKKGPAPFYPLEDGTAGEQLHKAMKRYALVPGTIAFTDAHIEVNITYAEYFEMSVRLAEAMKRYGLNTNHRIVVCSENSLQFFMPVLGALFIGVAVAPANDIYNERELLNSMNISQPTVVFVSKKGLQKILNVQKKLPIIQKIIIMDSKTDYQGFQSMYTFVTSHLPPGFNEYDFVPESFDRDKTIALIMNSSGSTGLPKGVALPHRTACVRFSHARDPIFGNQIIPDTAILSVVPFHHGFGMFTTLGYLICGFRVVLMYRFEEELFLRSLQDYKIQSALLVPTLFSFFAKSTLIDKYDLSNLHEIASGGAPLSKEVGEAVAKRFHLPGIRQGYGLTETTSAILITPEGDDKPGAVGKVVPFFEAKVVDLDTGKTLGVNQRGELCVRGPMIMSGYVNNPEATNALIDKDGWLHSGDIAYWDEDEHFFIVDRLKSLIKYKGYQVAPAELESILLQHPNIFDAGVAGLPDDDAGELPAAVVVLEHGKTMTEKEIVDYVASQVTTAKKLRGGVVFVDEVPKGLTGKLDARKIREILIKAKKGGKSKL
#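 Purified P. pyralis luciferase, 10 nM final, with Km-level 10 uM D-luciferin and 10 uM ATP in 50 mM Tris acetate pH 7.5, 10 mM Mg acetate, 0.01% Tween-20, 0.05% BSA; 6-point qHTS titration about 60 µM downward; luminescence read.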
# Rab9 promoter act: activates the Rab9 promoter. Huh7 Rab9 promoter-luciferase reporter, luminescence, 24 h. Potency, µM (series often up to 9.22 µM), inactives show top-dose activation, negative = inhibition, actives largely listed as activators. 2.8% of 320,000 active. AID 485297; note: % of control where 0% means no effect; nearly all actives have a fitted effect of over 60% in size
#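 Rab9 promoter-driven luciferase in stably transfected Huh7 cells; 1500 cells/well rested 2 h, exposed to compound in DMSO for 24 h at 37 °C, 5% CO2. Luminescence read 10 min after adding luciferase reagent at ambient temperature.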
# SMN2 splice up: increases expression of the SMN2 splice variant; 2.8% of 210,000 active; Potency, µM (top dose mostly 46.1 µM), without a hit: at the highest dose activity change, positive = activation, actives largely listed as activators; HEK293 SMN2-luciferase splicing reporter, luminescence, 30-36 h; note: % of control where 0% means no effect; nearly all actives have a fitted effect of over 55% in size
#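 HEK293 cells carry an SMN2 minigene-luciferase reporter in which exon 7 inclusion puts luciferase in frame. Cells were seeded at 2000 cells/well, attached for 10-12 hours, then exposed to compounds for 30-36 hours at 37C before ONE-Glo luminescence.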
# ELG1 genotoxic: induces genotoxicity in HEK293T cells with luciferase-tagged ELG1 | Potency, µM (top dose mostly 46 µM), without a hit: at the top dose activity change, positive = activation, usual class: activators | 1.3% of 330,000 active | HEK293T ELG1-luciferase reporter, luminescence, 16 h | AID 504466; note: % of control where 0% means no effect; nearly all actives have a fitted effect of over 60% in size
#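 Step 1: seed 2,000 HEK293T ELG1-luciferase cells per well. Step 2: add compound or DMSO, incubate 16 hr at 37 °C. Step 3: ONE-Glo, 30 min at room temperature, read luminescence.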
# Luc counter: Kinase-Glo luciferase inhibition (counter-screen). Q27757. Potency, µM (top dose mostly 38.3 µM), for the others: top-dose activity change, negative = inhibition, usual class: inhibitors. 0.28% of 200,000 active. Kinase-Glo luciferase, ATP luminescence, 8 min. AID 1379; note: % is set by controls: 0 for no effect and ±100 for the full control effect; nearly all actives have a fitted effect of over 60% in size
#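 Light output from Kinase-Glo luciferase with luciferin and 10 uM ATP in 50 mM imidazole pH 7.2, KCl, MgCl2, Tween 20, BSA; compound pin-delivered, 8-min ambient incubation, then luminescence read.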
# NPC1 prom act: NPC1 promoter activation; Huh7 NPC1 promoter luciferase reporter, 24 h; Potency, µM (series often up to 9.22 µM), inactives show at the top dose activation, most hits filed as activators; 2.4% of 320,000 active; AID 485313; note: % of control where 0% means no effect; nearly all actives have a fitted effect of over 60% in size
#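 In 1536-well qHTS, Huh7 cells harboring an NPC1 promoter–luciferase construct received compound for 24 h; activation was quantified by luminescence following luciferase reagent addition.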
# * marks the source's active call; other numbers are inactive results; ? = inconclusive; / = no result given; [ ] = remark or other dose. Calls come from the whole dose curve; as a rule, active = well fitted curve in the direction sought with a large enough effect; inconclusive = small, poorly fitted or top-dose-only effect, or another doubt; inactive = no such curve, though single readings can be large; an effect the other way counts as inactive or inconclusive. Potency is the fitted concentration of half-maximal effect.
SMILES,FLuc counter,Rab9 promoter act,SMN2 splice up,ELG1 genotoxic,Luc counter,NPC1 prom act
CCCOc1ccc(C(=O)Nc2ccc(-c3cc4ccccc4oc3=O)c(C)c2)cc1,1.7µM*,/,-63%,/,/,/
CC(C)c1ccc(C(c2c(O)c3ccccc3oc2=O)c2c(O)c3ccccc3oc2=O)cc1,/,/,1%[9.22 µM],/,-4%[7.66 µM],/
Cc1ccc2nc(NC(=O)c3cccn(Cc4ccc(Cl)cc4)c3=O)sc2c1,0%,/,/,/,/,/
CNC(=O)COC(=O)c1ccc(-c2nc3ccccc3s2)s1,1.1µM*,20%,16µM*,3.7µM*,-23%,?
CCOc1ccccc1Oc1coc2cc(OC(=O)c3ccco3)ccc2c1=O,15µM*,-5%,?,7%,-5%,0%
O=c1c2ccccc2[nH]c(=S)n1-c1ccc2c(c1)OCCO2,11µM*,?,/,15%,/,?
COc1ccc(C(=O)Nc2cccc(S(=O)(=O)NCc3ccco3)c2)cc1,/,/,/,-3%,/,/
O=C(Nc1nc2ccccc2s1)c1cccn(Cc2ccccc2)c1=O,0.76µM*,/,/,/,/,/
Cc1onc(-c2ccccc2)c1C(=O)NC1C(=O)N2C(C(=O)O)C(C)(C)S[C@@H]12 (stereo not given in full),/,/,6%,/,0%,/
O=c1oc2ccccc2c(O)c1C(c1ccc([N+](=O)[O-])cc1)c1c(O)c2ccccc2oc1=O,19µM*,2%,-10%,-10%,0%,-4%
OCCNc1c2c(nc3ccccc13)CCCC2,3%,-10%,-17%,-4%,2%,-1%
O=C(O)[C@@H](O)[C@@H](O)C1[O][Sb][O][C@@H]1CO (stereo not given in full),/,/,-10%[9.22 µM],/,-1%[7.66 µM],/
Cc1nn(C(C)(C)C)c(C)c1/C=N/OC(=O)Nc1ccc(Cl)c(Cl)c1,0.19µM*,-38%,/,-12%,/,-24%
Cc1ccc2nc3c(cc2c1)CC1(C(=O)N(C)C(=O)N(C)C1=O)C1CCCCN31 (stereo not given),5.4µM*,27%,?,?,-2%,?
CCN(CC)c1ccc(C=C2C(=O)NC(=S)NC2=O)cc1,19µM*,-9%,/,?,/,-5%
CCOc1ccc(OC(=O)c2ccc3c(=O)n4c(nc3c2)CCC4)cc1,12µM*,-3%,/,-4%,/,-1%
Cc1ccc2nc(N3CCN(C)CC3)[nH]c2c1,27µM*,?,104%,16µM*,2%,?
O=C(C[C@H](c1ccccc1)c1c(O)c2ccccc2oc1=O)c1ccccc1,/,/,-4%[9.22 µM],/,-4%[7.66 µM],/
Cc1cccn2c(=O)c3c(nc12)N1CCCCCC1C1(C3)C(=O)N(C)C(=O)N(C)C1=O (stereo not given),-1%,-6%,/,2%,/,-2%
Cc1ccc(Cn2nc(C(=O)Nc3ccc(Br)cc3)cc2C)cc1,9.5µM*,-11%,/,21µM*,/,-13%
CC(=O)N1CCc2cc(S(=O)(=O)N3CCN(c4ccc(C)cc4)C(C)C3)ccc21 (stereo not given),-9%,/,-31%,/,/,/
O=P(O)(O)c1ccccc1OCCOCCOCCOCCOc1ccccc1P(=O)(O)O,?,3.5µM*,24%,-6%,-1%,4µM*
O=C(O)C(Oc1nc(=S)[nH]c(=S)[nH]1)(c1ccc(Cl)cc1)c1ccc(Cl)cc1,/,/,1%[9.22 µM],/,-1%[7.66 µM],/
COc1ccc(-n2nc(C(=O)NCC(=O)N3CCC4(CC3)OCCO4)c3ccccc3c2=O)cc1OC,3µM*,?,/,10%,/,20%
O=C1NC(=O)N(Cc2ccccc2Cl)C(=O)/C1=C/c1cccs1,15µM*,-4%,-11%,?,6%,-7%
SMILES,FLuc counter,Rab9 promoter act,SMN2 splice up,ELG1 genotoxic,Luc counter,NPC1 prom act
CC(C)CN(CC(C)C)c1ccc(C=C2C(=O)NC(=S)NC2=O)cc1[N+](=O)[O-],-12%,4%,-9%,-3%,-4%,10%
COc1ccccc1N=Cc1c(O)n(C)c(=O)n(C)c1=O,7.6µM*,12%,-13%,17%,?,5%
CC1(C)N=C(N)N=C(N)N1c1cccc(C(=O)Nc2ccc(S(=O)(=O)F)cc2)c1,/,/,3%[9.22 µM],/,-1%[7.66 µM],/
CCOc1ccc2nc(NC(=O)c3cccn(Cc4ccc(C)cc4)c3=O)sc2c1,-6%,/,/,/,/,/
O=c1c2ccccc2[se]n1-c1ccccc1,6µM*,14%[46.1 µM],-28%,5%,10µM*,-9%[46.1 µM]
CCc1cc2c(=O)n(C(C)C(=O)OC3CCCCC3)cnc2s1 (stereo not given),15µM*,?,11µM*,9.2µM*,3%,?
C[n+]1c2ccccc2nc2ccc(NCCO)cc21,19µM*,-5%[1.84 µM],/,-18%,/,2%
COc1ccc(Cl)cc1N=Cc1c(O)n(C)c(=O)n(C)c1=O,1%,1%,/,2%,/,-2%
CC1=Nc2ccccc2/C1=C/c1c(O)[nH]c(=O)[nH]c1=O,-2%,4%,/,-1%,/,2%
Cc1ccc2nc3c(cc2c1)CC1(C(=O)N(C)C(=O)N(C)C1=O)C1COCCN31 (stereo not given),15µM*,23%,/,?,/,20%
CCCCN1CC(O)=C(c2nc3ccccc3s2)C1=N,?,?,5%,11%,-2%,?
C=C(Cl)CCl,/,/,8%,/,/,/
C=CC1CC=CCC1 (stereo not given),/,/,-1%,/,/,/
CCc1ccc(-c2nn(Cc3ccccc3)cc2C=O)cc1,6.7µM*,1µM*,14µM*,?,-1%,2.5µM*
COc1cccc(-n2nc(C(=O)N3CCC4(CC3)OCCO4)c3ccccc3c2=O)c1,-1%,-3%,12%,-6%,6%,0%
Cc1ccccc1Cn1cccc(C(=O)Nc2nc3ccccc3s2)c1=O,0.43µM*,/,/,/,/,/
O=C1NC(=O)N(Cc2ccc(F)cc2)C(=O)/C1=C/c1cccs1,?,2%,-21%,?,0%,-4%
c1ccc(CCN2CCCCCC2)nc1,/,/,-9%[9.22 µM],/,-1%[7.66 µM],/
Cc1cnn(-c2cc(Oc3ccccc3)ncn2)c1,17µM*,?,/,1.5µM*,/,?
O=c1c2ccccc2nc(-c2ccccc2)n1-c1ccccc1,7%,-1%,/,-8%,/,-3%
CCC#N,/,/,-4%,/,/,/
CC(C)(Cl)Cl,/,/,21%,/,/,/
CNc1ccc2nc3ccccc3[n+](C)c2c1,17µM*,-22%[1.84 µM],/,-6%,/,-43%
O=c1[nH]c(O)c(/C=C2/C=CC(c3cc(Cl)ccc3Cl)=N2)c(=O)[nH]1,6.7µM*,-9%,/,15%,/,-5%
CCOc1ccc2nc(NC(=O)c3cccn(Cc4ccccc4)c3=O)sc2c1,6µM*,/,/,/,/,/
CN1CC=C(/C=C/c2ccc(-c3ccccc3)cc2)CC1,4.3µM*,?,/,?,/,3.2µM*
Cc1cccc(-n2c(=S)[nH]c3ccccc3c2=O)n1,-1%,3%,-19%,18%,0%,1%
